Screening results: PubChem, National Center for Advancing Translational Sciences (NCATS)
ClpP mod: qHTS Assay for Activators of ClpP; purified B. subtilis ClpP, FRET peptide cleavage, 20 min; ATP-dependent Clp protease proteolytic subunit (Bacillus subtilis (strain 168)), P80244; 340,000 tested, 1.9% active; Potency, µM (highest dose often 57.5 µM), for the others: at the highest dose activity change, negative = active; active means well fitted falling curve with a large enough effect; inconclusive means small, poorly fitted or top-dose-only effect; inactive means no such curve, though single readings can be large or run the other way; further: potency means the concentration at half of the fitted maximal effect; the source files actives as falling curves though it sought activators and does not explain the sign; nearly all actives have a fitted effect of over 65% in size
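Buffer: 100 mM Tris/HCl pH8, 100 mM KCl, 0.05% low protease BSA, 2.5% glycerol, 0.01% Tween-20. ClpP 10 microg/mL final; 20 min RT; delta FRET normalized to ADEP and DMSO controls.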
Menin MLL FP FL: inhibitors of human menin-MLL interaction, wild-type MLL peptide; AID 1766; Fluorescence polarization, fluorescein-MLL peptide displacement from menin; FP activity change, % at 61.4 µM; 290,000 tested, under 10 active; active means well fitted curve in the direction sought with a large enough effect in the polarisation, not every such curve was filed as active; inconclusive means small, poorly fitted or top-dose-only effect, or effect the other way, or a change in a side signal; inactive means no such curve, though single readings can be large or run the other way; the % refers to the polarisation; further: % of control where 0% means no effect
PINK1 expr mod: changes PINK1 expression | PINK1 immunofluorescence, high-content cytometry, 24 h | Potency, µM (series often up to 76.6 µM), without a hit: at the top dose activation (PINK1 increase), hits mostly activators | 410,000 tested, 0.2% active; active means well fitted activation curve with a large enough effect; inconclusive means small, poorly fitted or top-dose-only effect; cell line not stated here; further: potency means the concentration at half of the fitted maximal effect; % of control where 0% means no effect; nearly all actives have a fitted effect of over 65% in size
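Measures PINK1 amount and localization on or inside mitochondria by immunofluorescence. Stable cells get compounds at 5 concentrations for 24 hours before fixation and staining; CCCP controls included.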
Menin MLL FP TR: menin-MLL binding inhibition, Texas Red mutant peptide; Potency, µM (series often up to 61.6 µM), without a hit: at the highest dose FP activity change, negative = inhibition, most hits filed as inhibitors; 270,000 tested, 0.23% active; O00255; Menin + Texas Red MLL mutant peptide, fluorescence polarization; active means well fitted inhibition curve with a large enough effect in the polarisation, with a control signal flat, not every such curve was filed as active; inconclusive means small, poorly fitted or top-dose-only effect, or effect the other way, or a change in a side signal; inactive means no such curve, though single readings can be large or run the other way; the % refers to the polarisation; further: potency means the concentration at half of the fitted maximal effect; % of control where 0% means no effect
Target sequence (O00255 whole entry, looked up): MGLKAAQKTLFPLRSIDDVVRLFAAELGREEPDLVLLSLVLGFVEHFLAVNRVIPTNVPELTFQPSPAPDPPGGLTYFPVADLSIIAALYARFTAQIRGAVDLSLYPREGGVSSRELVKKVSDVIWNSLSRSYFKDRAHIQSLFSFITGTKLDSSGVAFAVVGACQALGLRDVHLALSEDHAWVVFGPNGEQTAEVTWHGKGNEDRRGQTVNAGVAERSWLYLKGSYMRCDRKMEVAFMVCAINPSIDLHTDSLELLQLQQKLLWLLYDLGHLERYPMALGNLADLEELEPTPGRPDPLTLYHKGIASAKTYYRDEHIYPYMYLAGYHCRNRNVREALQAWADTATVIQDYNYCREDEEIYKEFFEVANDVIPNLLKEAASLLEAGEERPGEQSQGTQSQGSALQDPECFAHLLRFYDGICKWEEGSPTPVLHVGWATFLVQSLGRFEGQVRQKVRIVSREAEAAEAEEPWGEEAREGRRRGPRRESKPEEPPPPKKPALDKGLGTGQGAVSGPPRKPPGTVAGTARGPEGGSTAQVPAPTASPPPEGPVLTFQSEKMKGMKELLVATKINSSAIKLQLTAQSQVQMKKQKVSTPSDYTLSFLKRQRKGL
CXXC DNA block: inhibitors of human MLL CXXC domain-DNA interaction | Potency, µM (doses to about 115 µM), inactives show at the top dose activity change, negative = inhibition, usual class: inhibitors | 290,000 tested, 0.037% active | AID 2662 | MLL-CXXC / FITC-HOXA9 DNA fluorescence polarization | Q03164; active means well fitted inhibition curve with a large enough effect in the polarisation, with a control signal flat, not every such curve was filed as active; inconclusive means small, poorly fitted or top-dose-only effect, or effect the other way, or a change in a side signal; inactive means no such curve, though single readings can be large or run the other way; the % refers to the polarisation; further: potency means the concentration at half of the fitted maximal effect
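Steps: dispense CXXC domain solution (7 uM) → pin compounds or unlabeled HOX-A9 DNA control → 5 min ambient → add FLSN-HOX-A9 solution (50 nM) → spin → 30 min ambient → fluorescence polarization. Tris pH 7.5/NaCl/DTT/BSA buffer.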
Epigenetic reg: derepresses silenced GFP reporter in murine cells | murine LDR cells, GFP reporter derepression, 30 h | Potency, µM (top dose mostly 53.9 µM), without a hit: at the highest dose GFP activation, most hits filed as activators | 280,000 tested, 0.2% active; active means well fitted activation curve with a large enough effect; inconclusive means small, poorly fitted or top-dose-only effect; further: potency means the concentration at half of the fitted maximal effect; % of control where 0% means no effect; nearly all actives have a fitted effect of over 60% in size
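Derepression of a silenced CMV-GFP reporter in murine LDR cells is scored by enumerating GFP-positive cells with a laser-scanning microplate cytometer after 30 hours of treatment at 37 C.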
Active calls of the source: *; ? = inconclusive; . = no result shown; [ ] = another dose, or the depositor's remark. The list is not random: actives were taken first. Their share in the collection is about 1.9%.

SMILES	ClpP mod	Menin MLL FP FL	PINK1 expr mod	Menin MLL FP TR	CXXC DNA block	Epigenetic reg
Cc1ccc(S(=O)(=O)N(C)c2ccc(OCc3cccc(C)c3)cc2)cc1	22µM*	.	1%	.	-3%	.
CN1CCN(Cc2cc(COCc3ccccc3)c3cccnc3c2O)CC1	-1%	4	-1%	?	0%	3.5µM*
CCOC(=O)C1CCCN(C(=O)c2ccccc2NC(=O)c2nsc3ccccc23)C1 (configuration not stated)	-1%	.	1%	.	.	5%
COc1cc(/C=N/Nc2nncn2N)ccc1OCc1c(C)no[n+]1[O-]	0%	1	2%	.	0%	-2%
COc1ccccc1N1CCN(C(c2ccc(F)cc2)c2nnnn2C(C)C)CC1 (configuration not stated)	18µM*	-2	2%	-7%	0%	-9%
CC(C)CCNC(=O)COc1ccc2c3c(c(=O)oc2c1)CCC3	10µM*	1	3%[38.3 µM]	14%	-2%	1%
COc1ccc(-c2cc(C(F)(F)F)nc(SCC(=O)NCc3ccc(OC)c(OC)c3)n2)cc1	-8%	.	3%	.	.	-1%
CCN1C(=NCCCOC(C)C)N[C@@H](CCc2ccccc2)[C@H](C(=O)NCCCOC(C)C)[C@H]1C	-13%	-11	22µM*	-17%	17%	.
Cc1ccnc2c(Cl)c(Cl)ccc12	0%	.	.	.	.	.
C=CCn1c(COc2cccc3ccc(C)nc23)nnc1SCC(=O)OC	28µM*	0	-2%	0%	1%	0%
CCc1nc2ccc(C(=O)NCC3CCCCC3)cn2c1N(C)C(=O)c1cccc(OC)c1	2%	.	6%	.	.	.
O=C(CSc1c2c(nc3cc(Cl)ccc13)CCCC2)NCCN1CCOCC1	.	4	12%	7%	22%	8%
O=C(CSC1=NCCS1)NC(NC(=O)CSC1=NCCS1)c1ccccc1	.	3	-2%	-13%	12%	-2%
O=C(O)/C(CC(=O)c1ccc(Cl)cc1)=N/Nc1ccc([N+](=O)[O-])cc1[N+](=O)[O-]	-1%	-4	-1%	?	35%	.
CCS(=O)(=O)NCc1c(C)ncc2c1CCN(C(=O)c1ccc(F)cc1)C2	.	.	-1%	.	.	.
CN(C)c1nc(-c2ccccc2)cc(C(F)(F)F)c1C#N	32µM*	2	1%	-5%	-10%	0%
CC1(C)Nc2cccc3c(N=Nc4ccc(N=Nc5ccccc5)c5ccccc45)ccc(c23)N1	-24%	.	1%	.	.	.
CN1CC=C2C(C#N)=C(N)C(C#N)(C#N)[C@H](c3ccoc3)[C@H]2C1	32µM*	?	40µM*	-7%	-10%	-4%
CCOc1cc(C(=O)Nc2ccc(-c3cn4cccnc4n3)cc2)cc(OCC)c1OCC	16µM*	.	1%	.	.	?
Cc1cc(=O)n2c(nc3ccccc32)[nH]1	14µM*	3	-5%[38.3 µM]	-14%	-6%	1%
Cc1ccc(CC(CC(=O)O)C(=O)NCc2ccccc2)cc1 (configuration not stated)	16µM*	5	-1%	5%	4%	0%
COc1ccc(-n2c3c(cc(C(=O)NCC(=O)c4ccccc4)c2=O)C(=O)CC(C)(C)C3)cc1	-21%	.	4%	.	-3%	.
CSc1scc2c1-c1nc(SCC(=O)C(C)(C)C)ncc1CC2	4%	2	1%	.	-6%	1%
Cc1nc(C)n(CC(=O)NCC2Cc3cc(-c4cccc(OC(F)(F)F)c4)ccc3O2)n1 (configuration not stated)	.	.	-1%	.	.	.
COc1ccccc1CNC(=O)CSc1ccc(-c2sc(-c3ccccc3)nc2C)nn1	28µM*	.	1%	.	.	0%
